From PubChem BioAssay (EPA / NIEHS)
Inconclusive results are not listed. A structure can be active in one record and inactive in another. The source made the active and inactive calls. Rule for the calls, unless noted: active = hit-call score of the fitted dose curve at least 0.9, where 1 is the maximum; inactive = score below 0.9.

What was measured:
[1] = molecular target: Glucocorticoid receptor (Homo sapiens) (UniProt P04150); assay: ATG_GR_TRANS: Attagene TRANS-FACTORIAL HepG2 Assay for human Glucocorticoid Receptor (GR) (AID 2282978; active = hit-call score of the fitted dose curve at least 0.9, where 1 is the maximum;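 note: activators score as hits since higher reporter transcript over DMSO is fitted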); conditions: HepG2 Attagene TRANS GR reporter, mRNA transcription
Glucocorticoid receptor (Homo sapiens), sequence (P04150 whole entry, looked up): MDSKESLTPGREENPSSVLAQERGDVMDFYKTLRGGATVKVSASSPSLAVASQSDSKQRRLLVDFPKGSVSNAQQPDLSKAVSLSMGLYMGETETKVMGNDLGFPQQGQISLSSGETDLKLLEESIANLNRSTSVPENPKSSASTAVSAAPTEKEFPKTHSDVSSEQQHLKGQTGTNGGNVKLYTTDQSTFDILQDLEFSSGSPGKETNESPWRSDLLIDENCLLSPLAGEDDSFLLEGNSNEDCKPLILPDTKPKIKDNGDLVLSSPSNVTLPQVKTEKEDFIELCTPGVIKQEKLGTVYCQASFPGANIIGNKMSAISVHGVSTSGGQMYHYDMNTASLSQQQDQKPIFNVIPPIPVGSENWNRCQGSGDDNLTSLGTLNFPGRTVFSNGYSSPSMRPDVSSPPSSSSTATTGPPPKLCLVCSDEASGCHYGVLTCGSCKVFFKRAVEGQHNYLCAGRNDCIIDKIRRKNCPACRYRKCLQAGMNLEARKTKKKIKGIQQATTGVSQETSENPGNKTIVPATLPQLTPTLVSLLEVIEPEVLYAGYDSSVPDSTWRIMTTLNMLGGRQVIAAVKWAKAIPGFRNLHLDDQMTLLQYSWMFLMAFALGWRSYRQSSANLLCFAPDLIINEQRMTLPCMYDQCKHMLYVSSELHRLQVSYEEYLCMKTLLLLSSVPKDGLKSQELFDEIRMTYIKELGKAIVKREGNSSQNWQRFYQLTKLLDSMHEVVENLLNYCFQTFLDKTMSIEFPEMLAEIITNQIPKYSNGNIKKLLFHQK
How it was run: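 After 24 h incubation with test chemical, transfected HepG2 cells were lysed for RNA; reporter cDNA was amplified, FAM-labelled, HpaI-digested and sized on a capillary analyser. Signal gain relative to DMSO was scored.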

[2] = molecular target: Bile acid receptor (Homo sapiens) (UniProt Q96RI1); assay: ATG_FXR_TRANS: Attagene TRANS-FACTORIAL HepG2 Assay for Farnesoid X Receptor (FXR) (AID 2282979; active = hit-call score of the fitted dose curve at least 0.9, where 1 is the maximum;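 note: hits raise reporter mRNA above DMSO so AC50 marks FXR activation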); conditions: HepG2 Attagene TRANS FXR-GAL4 reporter transcription
Bile acid receptor (Homo sapiens), sequence (Q96RI1 whole entry, looked up, the tested form may be a part): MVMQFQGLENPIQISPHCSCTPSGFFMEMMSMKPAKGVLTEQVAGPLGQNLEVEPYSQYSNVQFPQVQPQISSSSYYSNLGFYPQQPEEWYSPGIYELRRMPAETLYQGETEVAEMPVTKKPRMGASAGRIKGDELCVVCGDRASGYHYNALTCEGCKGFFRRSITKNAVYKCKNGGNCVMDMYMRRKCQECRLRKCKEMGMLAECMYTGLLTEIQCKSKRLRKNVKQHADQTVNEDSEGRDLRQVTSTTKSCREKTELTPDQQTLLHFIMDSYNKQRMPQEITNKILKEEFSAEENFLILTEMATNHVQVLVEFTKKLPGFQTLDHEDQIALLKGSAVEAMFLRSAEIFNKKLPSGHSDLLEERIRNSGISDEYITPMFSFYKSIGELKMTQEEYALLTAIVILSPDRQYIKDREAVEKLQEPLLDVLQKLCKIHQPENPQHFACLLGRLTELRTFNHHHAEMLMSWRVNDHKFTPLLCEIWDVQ
How it was run: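 After 24 h chemical treatment of transfected HepG2 cells, GAL4-UAS reporter transcripts driven by an exogenous FXR-GAL4 fusion were measured by RT-PCR and capillary electrophoresis. Increases over DMSO were fitted.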

[3] = molecular target: Hepatocyte nuclear factor 4-alpha (Homo sapiens) (UniProt P41235); assay: ATG_HNF4a_TRANS: Attagene TRANS-FACTORIAL HepG2 Assay for human Hepatocyte Nuclear Factor 4 alpha (HNF4a) (AID 2282982; active = hit-call score of the fitted dose curve at least 0.9, where 1 is the maximum); conditions: HepG2 HNF4a transactivation reporter, mRNA readout
Hepatocyte nuclear factor 4-alpha (Homo sapiens), sequence (P41235 whole entry, looked up, the tested form may be a part): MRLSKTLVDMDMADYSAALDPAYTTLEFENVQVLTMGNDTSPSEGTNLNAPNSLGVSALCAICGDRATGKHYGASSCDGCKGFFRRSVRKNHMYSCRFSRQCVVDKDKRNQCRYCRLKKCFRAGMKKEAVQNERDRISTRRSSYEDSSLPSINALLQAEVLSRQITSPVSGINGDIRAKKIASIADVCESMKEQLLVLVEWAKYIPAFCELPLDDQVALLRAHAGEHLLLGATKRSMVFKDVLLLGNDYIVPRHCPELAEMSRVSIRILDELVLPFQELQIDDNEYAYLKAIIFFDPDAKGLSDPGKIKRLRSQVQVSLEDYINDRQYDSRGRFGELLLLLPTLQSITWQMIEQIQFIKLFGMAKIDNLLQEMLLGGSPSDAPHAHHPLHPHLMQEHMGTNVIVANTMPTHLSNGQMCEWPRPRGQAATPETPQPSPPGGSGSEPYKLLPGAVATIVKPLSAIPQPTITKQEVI
How it was run: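 Readout is fluorescent reporter-transcript fragments resolved by capillary electrophoresis after RT-PCR from HepG2 cells dosed for 24 h. Cells carried transfected GAL4-UAS reporter constructs measuring exogenous NR-GAL4 chimera activity; DMSO served as baseline.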

[4] = ATG_M_32_TRANS: Attagene TRANS-FACTORIAL HepG2 Assay for M32 Transcription Factor (Internal Marker) (AID 2282984; active = hit-call score of the fitted dose curve at least 0.9, where 1 is the maximum;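 note: transcript level of a background control reporter unit measured by RT-PCR and capillary electrophoresis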); conditions: HepG2 Attagene TRANS M32 internal marker reporter
How it was run: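 Measures reporter mRNA induction in human HepG2 liver cells after 24 h chemical treatment. Transcripts from transiently transfected GAL4-UAS reporter units are amplified, fluorescently labelled and sized by capillary electrophoresis; gain of signal relative to DMSO.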

[5] = molecular target: Nuclear receptor subfamily 4 group A member 2 (Homo sapiens) (UniProt P43354); assay: ATG_NURR1_TRANS: Attagene TRANS-FACTORIAL HepG2 Assay for human Nuclear Receptor Related Protein 1 (NURR1) (AID 2282985; active = hit-call score of the fitted dose curve at least 0.9, where 1 is the maximum); conditions: HepG2 Attagene TRANS reporter, mRNA readout
Nuclear receptor subfamily 4 group A member 2 (Homo sapiens), sequence (P43354 whole entry, looked up, the tested form may be a part): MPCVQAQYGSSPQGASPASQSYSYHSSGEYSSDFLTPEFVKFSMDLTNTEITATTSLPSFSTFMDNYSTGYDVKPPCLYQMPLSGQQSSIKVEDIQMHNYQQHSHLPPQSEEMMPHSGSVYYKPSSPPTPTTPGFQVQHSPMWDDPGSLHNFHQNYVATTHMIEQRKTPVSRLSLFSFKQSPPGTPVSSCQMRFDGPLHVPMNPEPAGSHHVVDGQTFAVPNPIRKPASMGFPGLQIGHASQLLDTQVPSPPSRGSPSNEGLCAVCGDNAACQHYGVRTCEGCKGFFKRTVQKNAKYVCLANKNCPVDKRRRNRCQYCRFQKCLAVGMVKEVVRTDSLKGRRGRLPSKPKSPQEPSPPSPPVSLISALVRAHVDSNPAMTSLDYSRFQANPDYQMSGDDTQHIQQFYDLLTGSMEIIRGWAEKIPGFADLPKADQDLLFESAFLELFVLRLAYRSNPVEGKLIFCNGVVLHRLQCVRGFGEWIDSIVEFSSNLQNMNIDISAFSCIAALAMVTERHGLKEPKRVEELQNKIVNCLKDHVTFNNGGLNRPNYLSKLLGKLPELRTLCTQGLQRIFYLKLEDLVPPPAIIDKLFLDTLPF
How it was run: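 Transient transfection of HepG2, human liver cells, with multiple GAL4-UAS reporter transcription units. Cells dosed 24 h, RNA isolated, reverse-transcribed, PCR-amplified, FAM-labelled, HpaI-digested, sized by capillary electrophoresis. DMSO served as negative control.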

[6] = molecular target: Transcriptional activator Myb (Homo sapiens) (UniProt P10242); assay: ATG_Myb_CIS: Attagene CIS-FACTORIAL HepG2 Assay for human Myeloblastosis (Myb) Proto-Oncogene Transcription Factor (AID 2282986); conditions: HepG2 Attagene CIS-FACTORIAL Myb reporter transcription; actives raise or lower the signal
Transcriptional activator Myb (Homo sapiens), sequence (P10242 whole entry, looked up): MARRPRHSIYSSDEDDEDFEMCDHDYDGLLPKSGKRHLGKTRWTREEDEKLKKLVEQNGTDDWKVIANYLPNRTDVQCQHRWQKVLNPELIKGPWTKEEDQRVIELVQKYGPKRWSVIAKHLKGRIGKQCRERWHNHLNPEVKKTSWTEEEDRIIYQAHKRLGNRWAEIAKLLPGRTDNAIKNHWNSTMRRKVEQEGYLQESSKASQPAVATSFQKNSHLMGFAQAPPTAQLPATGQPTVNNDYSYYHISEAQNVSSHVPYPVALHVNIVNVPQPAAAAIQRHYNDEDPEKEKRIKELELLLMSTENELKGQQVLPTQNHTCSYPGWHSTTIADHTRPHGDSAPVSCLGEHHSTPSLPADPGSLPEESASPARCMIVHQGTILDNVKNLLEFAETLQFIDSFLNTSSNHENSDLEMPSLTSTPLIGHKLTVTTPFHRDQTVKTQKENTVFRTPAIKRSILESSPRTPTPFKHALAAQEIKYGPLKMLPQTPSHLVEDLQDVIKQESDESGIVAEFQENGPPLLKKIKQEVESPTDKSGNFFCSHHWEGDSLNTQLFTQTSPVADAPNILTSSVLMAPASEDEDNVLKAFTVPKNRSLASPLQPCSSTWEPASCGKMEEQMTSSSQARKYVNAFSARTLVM
How it was run: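 After 24 h of compound dosing, total RNA from transfected HepG2 cells is reverse-transcribed and the reporter sequences amplified, labeled and separated by capillary electrophoresis. Values come from bidirectional fitting against DMSO.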

[7] = molecular target: Nuclear respiratory factor 1 (Homo sapiens) (UniProt Q16656); assay: ATG_NRF1_CIS: Attagene CIS-FACTORIAL HepG2 Assay for human Nuclear Respiratory Factor 1 (NRF1) Orphan Gene (AID 2282987); conditions: HepG2 NRF1 cis-element reporter, Attagene multiplex; actives raise or lower the signal
Nuclear respiratory factor 1 (Homo sapiens), sequence (Q16656 whole entry, looked up): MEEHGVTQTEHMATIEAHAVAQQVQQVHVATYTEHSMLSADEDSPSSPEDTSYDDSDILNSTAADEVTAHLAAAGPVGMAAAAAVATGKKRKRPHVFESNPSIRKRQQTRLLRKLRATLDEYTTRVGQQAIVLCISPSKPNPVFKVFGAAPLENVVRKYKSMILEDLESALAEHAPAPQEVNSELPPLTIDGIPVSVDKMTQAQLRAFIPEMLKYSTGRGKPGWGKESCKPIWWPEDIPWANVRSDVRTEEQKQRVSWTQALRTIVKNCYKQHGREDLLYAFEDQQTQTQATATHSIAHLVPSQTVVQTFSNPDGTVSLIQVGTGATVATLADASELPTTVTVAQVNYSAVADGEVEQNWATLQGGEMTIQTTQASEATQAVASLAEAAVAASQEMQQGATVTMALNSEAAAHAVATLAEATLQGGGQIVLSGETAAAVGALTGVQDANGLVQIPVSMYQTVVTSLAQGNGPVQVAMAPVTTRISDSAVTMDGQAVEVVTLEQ
How it was run: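 Measured: fluorescent reporter-specific RT-PCR products from transfected HepG2 cells, separated by capillary electrophoresis. Exposure lasted 24 h. Analysis used bidirectional curve fitting with DMSO as negative control.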

[8] = ATG_NFI_CIS: Attagene CIS-FACTORIAL HepG2 Assay for human Nuclear Factor I (NFI) (AID 2282989); conditions: HepG2 cis-regulatory reporter, NFI response element transcription; actives raise or lower the signal
How it was run: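 Reporter transcription driven by endogenous transcription factors in HepG2 cells; 24 h treatment. Quantitation by labelled RT-PCR fragments on capillary electrophoresis, gain- or loss-of-signal relative to DMSO.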

[9] = molecular target: Myc proto-oncogene protein (Homo sapiens) (UniProt P01106); assay: ATG_Myc_CIS: Attagene CIS-FACTORIAL HepG2 Assay for human Myelocytomatosis (Myc) Proto-Oncogene Transcription Factor (AID 2282990); conditions: HepG2, Attagene cis-reporter transcription factor activity; actives raise or lower the signal
Myc proto-oncogene protein (Homo sapiens), sequence (P01106 whole entry, looked up, the tested form may be a part): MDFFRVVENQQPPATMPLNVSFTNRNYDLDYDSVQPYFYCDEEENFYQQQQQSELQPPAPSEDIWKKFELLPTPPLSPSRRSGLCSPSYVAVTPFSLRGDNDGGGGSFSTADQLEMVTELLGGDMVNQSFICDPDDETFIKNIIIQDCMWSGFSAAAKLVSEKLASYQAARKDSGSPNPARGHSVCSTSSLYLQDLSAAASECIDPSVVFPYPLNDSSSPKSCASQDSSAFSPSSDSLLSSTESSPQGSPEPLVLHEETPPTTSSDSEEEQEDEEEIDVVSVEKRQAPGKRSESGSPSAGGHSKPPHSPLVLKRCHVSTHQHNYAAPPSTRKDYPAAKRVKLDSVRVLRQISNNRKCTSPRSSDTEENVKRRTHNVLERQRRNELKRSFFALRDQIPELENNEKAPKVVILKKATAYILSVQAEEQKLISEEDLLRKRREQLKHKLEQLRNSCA
How it was run: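 After 24 h chemical treatment of HepG2 cells carrying multiplexed cis-regulated reporter constructs, reporter transcripts quantified by RT-PCR and capillary electrophoresis of fluorescent fragments. Gain or loss fitted against DMSO baseline.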

[10] = ATG_NF_kB_CIS: Attagene CIS-FACTORIAL HepG2 Assay for human Nuclear Factor Kappa B (NF-kB) (AID 2282991); conditions: HepG2 Attagene cis-factorial NF-kB reporter mRNA; actives raise or lower the signal
How it was run: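 Fluorescence of labelled RT-PCR products separated by capillary electrophoresis gives reporter mRNA levels from transfected HepG2 cells exposed 24 h; values are fitted in both directions relative to DMSO.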

[11] = ATG_NRF2_ARE_CIS: Attagene CIS-FACTORIAL HepG2 Assay for human Nuclear Factor Erythroid 2 Related Factor 2 (NFR2) response to Antioxidant Response Elements (ARE) (AID 2282992); conditions: HepG2 Attagene ARE/NRF2 reporter, transcription factor activity; actives raise or lower the signal
How it was run: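 HepG2 cells transiently transfected with multiplexed cis-element reporter constructs, 24 h after chemical dosing; reporter mRNA quantified by RT-PCR, fluorescent primer extension, HpaI digestion and capillary electrophoresis. Bidirectional fit relative to DMSO.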

[12] = ATG_Oct_MLP_CIS: Attagene CIS-FACTORIAL HepG2 Assay for human Octamer-Binding Transcription Factor (Oct) (AID 2282993); conditions: HepG2 Attagene cis-factorial Oct reporter, mRNA; actives raise or lower the signal
How it was run: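 Transfected HepG2 cells, 24 h treatment. Reporter mRNA quantified by RT-PCR–capillary electrophoresis; bidirectional fitting against DMSO.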

[13] = molecular target: Oxysterols receptor LXR-alpha (Homo sapiens) (UniProt Q13133); assay: ATG_LXRa_TRANS: Attagene TRANS-FACTORIAL HepG2 Assay for human Liver X Receptor alpha (LXRa) (AID 2282980; active = hit-call score of the fitted dose curve at least 0.9, where 1 is the maximum); conditions: HepG2 Attagene TRANS reporter, LXRa transactivation
How it was run: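 In this multiplexed TRANS system, compounds act on HepG2 cells carrying GAL4-UAS reporter units and a receptor-GAL4 fusion for 24 h. Induced reporter RNA is amplified, fluorescently labelled and sized by capillary electrophoresis, with DMSO as baseline.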

[14] = molecular target: Oxysterols receptor LXR-beta (Homo sapiens) (UniProt P55055); assay: ATG_LXRb_TRANS: Attagene TRANS-FACTORIAL HepG2 Assay for human Liver X Receptor beta (LXRb) (AID 2282981; active = hit-call score of the fitted dose curve at least 0.9, where 1 is the maximum); conditions: HepG2 Attagene TRANS GAL4-LXRb reporter, mRNA
Oxysterols receptor LXR-beta (Homo sapiens), sequence (P55055 whole entry, looked up, the tested form may be a part): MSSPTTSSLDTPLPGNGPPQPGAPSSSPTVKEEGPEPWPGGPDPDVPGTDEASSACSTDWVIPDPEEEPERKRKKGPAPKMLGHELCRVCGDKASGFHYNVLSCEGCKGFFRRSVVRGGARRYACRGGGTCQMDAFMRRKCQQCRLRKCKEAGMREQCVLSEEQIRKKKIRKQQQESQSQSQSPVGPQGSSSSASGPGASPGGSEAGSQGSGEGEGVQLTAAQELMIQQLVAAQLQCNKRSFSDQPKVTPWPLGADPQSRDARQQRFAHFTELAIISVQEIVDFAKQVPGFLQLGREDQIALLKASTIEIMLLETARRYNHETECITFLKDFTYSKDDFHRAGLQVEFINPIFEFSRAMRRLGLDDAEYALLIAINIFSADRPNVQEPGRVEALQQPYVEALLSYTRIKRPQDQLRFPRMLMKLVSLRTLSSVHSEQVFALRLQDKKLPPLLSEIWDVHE
How it was run: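 Transient transfection HepG2 (multiplexed RTUs, GAL4-UAS); NR-Gal4 chimera; 24 h exposure; RNA → RT-PCR → 6-FAM primer extension → HpaI → CE; increase vs DMSO.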

[15] = ATG_M_06_TRANS: Attagene TRANS-FACTORIAL HepG2 Assay for M06 Transcription Factor (Internal Marker) (AID 2282983; active = hit-call score of the fitted dose curve at least 0.9, where 1 is the maximum); conditions: HepG2 Attagene TRANS M06 internal marker reporter
How it was run: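 Internal-marker background readout from a multiplexed TRANS reporter system in HepG2; 24 h dosing; mRNA induction quantified by RT-PCR plus capillary electrophoresis fluorescence; DMSO as negative control and baseline.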

[16] = molecular target: Cellular tumor antigen p53 (Homo sapiens) (UniProt P04637); assay: ATG_p53_CIS: Attagene CIS-FACTORIAL HepG2 Assay for human p53 Transcription Factor (AID 2282994); conditions: HepG2 p53 cis-element reporter, Attagene mRNA; actives raise or lower the signal
Cellular tumor antigen p53 (Homo sapiens), sequence (P04637 whole entry, looked up): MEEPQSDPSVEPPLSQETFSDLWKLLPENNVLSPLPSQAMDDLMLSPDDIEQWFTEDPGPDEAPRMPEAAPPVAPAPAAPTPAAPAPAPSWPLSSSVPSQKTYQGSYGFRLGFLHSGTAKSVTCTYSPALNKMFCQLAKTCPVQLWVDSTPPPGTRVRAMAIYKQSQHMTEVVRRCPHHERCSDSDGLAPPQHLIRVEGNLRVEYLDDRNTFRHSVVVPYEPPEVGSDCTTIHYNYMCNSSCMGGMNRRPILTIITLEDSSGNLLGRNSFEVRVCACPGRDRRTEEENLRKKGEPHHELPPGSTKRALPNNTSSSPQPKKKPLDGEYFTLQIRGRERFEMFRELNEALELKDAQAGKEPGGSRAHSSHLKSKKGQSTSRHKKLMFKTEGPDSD
How it was run: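 HepG2 cells transiently transfected with cis-regulated multiple reporter transcription units, dosed 24 h. Reporter mRNA measured by RT-PCR, 6-FAM primer extension, HpaI digestion and capillary electrophoresis; bidirectional fit relative to DMSO.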

[17] = BSK_3C_TissueFactor: BioMAP Diversity Plus: 3C Assay for Tissue Factor Biomarker Activity (AID 2282997); conditions: BioMAP 3C HUVEC, tissue factor biomarker readout; actives raise or lower the signal
How it was run: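 Endothelial monolayers (human umbilical vein, primary) are dosed, incubated 24 h, and assayed for Tissue Factor by ELISA; DMSO serves as negative control for bidirectional fitting.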

[18] = BSK_3C_uPAR: BioMAP Diversity Plus: 3C Assay for Urokinase-type plasminogen activator receptor (uPAR) Biomarker Activity (AID 2282998); conditions: BioMAP 3C HUVEC, uPAR biomarker ELISA; actives raise or lower the signal
How it was run: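 Readout: ELISA for surface uPAR. System: human umbilical vein endothelial primary cells, 24 h after chemical exposure. Analysis: bidirectional fit, DMSO baseline.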

[19] = BSK_3C_VCAM1: BioMAP Diversity Plus: 3C Assay for Vascular cell adhesion molecule 1 (VCAM1) Biomarker Activity (AID 2282999); conditions: BioMAP 3C HUVEC, VCAM1 ELISA, cytokine-stimulated; actives raise or lower the signal
How it was run: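 Endothelial cells from human umbilical vein are treated with test chemical. At 24 h, VCAM-1 is measured by ELISA, and responses in either direction are fitted relative to DMSO.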

Measured: AC50

CCCCC(C=O)CC (stereo not given)
not listed: [13] | [14] | [15] | [16] | [17] | [18] | [19]
inactive: all other assays above

OCCCc1ccccc1
not listed: [2] | [5] | [17] | [18] | [19]
inactive: all other assays above

CC=CC(=O)OCC(C)C
not listed: [4] | [5] | [13] | [14] | [17] | [18] | [19]
inactive: all other assays above

CCCCCCCCCC(C)=O
not listed: [2] | [3] | [15] | [17] | [18] | [19]
inactive: all other assays above

CC1CC(=O)CC(C)(C)C1 (stereo not given)
not listed: [2] | [3] | [4] | [5] | [17] | [18] | [19]
inactive: all other assays above

COc1ccc(C(=O)c2ccccc2)c(O)c1
active: [10] 168 µM | [11] 100 µM
not listed: [3] | [13]
inactive: all other assays above

COc1ccc(-c2coc3cc(O)cc(O)c3c2=O)cc1
inactive: [1] | [13] | [14] | [3] | [15] | [4] | [8] | [9]
active: [7] 25.9 µM | [11] 27.2 µM | [12] 39 µM | [16] 159 µM

CC(C)[N+](C)(CCOC(=O)C1c2ccccc2Oc2ccccc21)C(C)C
not listed: [3] | [4] | [5] | [13] | [15]
inactive: all other assays above

C[N+](C)(C)CCCNS(=O)(=O)C(F)(F)C(F)(F)C(F)(F)C(F)(F)C(F)(F)C(F)(F)C(F)(F)C(F)(F)F
inactive: [1] | [2] | [3] | [15] | [5] | [6] | [7] | [8] | [9] | [10] | [11] | [12] | [16] | [17] | [18] | [19]
active: [17] 41.3 µM | [18] 20.7 µM

COc1cc(C)ccc1O
inactive: [1] | [13] | [14] | [15] | [4] | [6] | [7] | [8] | [9] | [16]
active: [11] 17.4 µM
